Most compounds without a hit are left out; they make up all but 6.5% or so of the library.
HCMV antiviral: blocks human cytomegalovirus replication; HFF cells, HCMV-luciferase reporter, 72 h; hits give low values; activity change, negative = inhibition, % at 57.5 µM; 410,000 tested, 4.5% active; in the data active = activity change below about -60%; inconclusive = no clear call, values can overlap the other calls; inactive = above about -39%
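After 16 h attachment at 37C, HFF cells received test compound and HCMV-luciferase (1 PFU/cell); reporter luminescence read 72 h later, data normalized against buffer-only and known inhibitor Salinomycin.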
VACV mCherry inh: vaccinia inhibition (mCherry reporter). Vaccinia virus mCherry reporter infection, fluorescence. 310,000 tested, 0.63% active. Potency, µM (titrated, usually from 36.5 µM), for the others: at the highest dose activity change, negative = inhibition, most hits filed as inhibitors; calls by dose curve; tested in A549 cells; also: potency is read from the fitted curve at half-maximal effect; nearly all actives have a fitted effect of over 35% in size
Marburg entry inh: inhibitors of Marburg virus binding or cell entry | Potency, µM (doses to about 37.8 µM), for inactives: top-dose activity change, negative = inhibition, usual class: inhibitors | 300,000 tested, 1.8% active | AID 540276 | Marburg virus pseudotyped entry inhibition, cell reporter; calls by dose curve; tested in HEK293 cells; also: potency is read from the fitted curve at half-maximal effect
Vaccinia Venus: inhibitors of vaccinia virus (Venus reporter) | Vaccinia virus Venus reporter expression, fluorescence | Potency, µM (series often up to 36.5 µM), without a hit: at the top dose activity change, negative = inhibition, most hits filed as inhibitors | 330,000 tested, 0.46% active | AID 720580; calls by dose curve; tested in A549 cells; also: potency is read from the fitted curve at half-maximal effect; nearly all actives have a fitted effect of over 30% in size
LASV entry inh: Lassa virus entry inhibition | Lassa virus pseudotype entry inhibition, cell reporter | Potency, µM (doses to about 37.9 µM), for inactives: at the highest dose activity change, negative = inhibition, usual class: inhibitors | 300,000 tested, 1.2% active; calls by dose curve; tested in HEK293 cells; also: potency is read from the fitted curve at half-maximal effect; nearly all actives have a fitted effect of over 50% in size
FMDV inh: blocks foot and mouth disease virus; Potency, µM (top dose mostly 57.9 µM), inactives show top-dose activity change, negative = inhibition, most hits filed as inhibitors; 410,000 tested, 1.2% active; FMDV antiviral cell-based qHTS; calls by dose curve; tested in HEK293T cells; also: read-out not given here; potency is read from the fitted curve at half-maximal effect; nearly all actives have a fitted effect of over 45% in size
Numbers without * were called inactive; i = inactive; ? = inconclusive; / = not tested or not shown; + = active, no number; ! = not confirmed by another sample; [ ] = another dose, or the depositor's remark. % is scaled to controls: 0 for no effect and ±100 for the full control effect.

SMILES | HCMV antiviral | VACV mCherry inh | Marburg entry inh | Vaccinia Venus | LASV entry inh | FMDV inh
Cc1cccc(C(=O)N[C@H](C(=O)Nc2ncc(C)s2)C(C)C)c1 | -106.9* | 12.6µM* | 4.7%[46.1 µM] | ? | / | 40.1%
COc1ccc(CC(=O)Nc2nnc3n2CCS3)cc1 | 1.9 | -3.1% | / | -0.4% | 9.7%[46.1 µM] | -4.6%
Cc1cc(C)cc(C(=O)OC2C[C@H]3CC[C@@H](C2)N3C)c1 (stereo not given in full) | / | / | / | / | / | -17.4%
COc1cccc(Nc2sc(C(=O)c3ccc4c(c3)OCO4)c(N)c2S(=O)(=O)c2ccccc2)c1 | -18.1 | -21.0% | / | -3.3% | -29.9%[46.1 µM] | 1.6%
COCc1ccc(CN2CCOc3c(O)cc(-c4cc(C)c5ccc(F)cc5n4)cc3C2)o1 | / | -18.1% | / | -14.9% | / | 8.1%
Cc1ccc(C)n1-c1nnc(N2CCCC(C(=O)NCc3ccc(F)cc3)C2)s1 (stereo not given) | -17.4 | -18.2% | -29.5%[46.1 µM] | -13.0% | 0.4%[46.1 µM] | 0.0%
COc1ccc(C2NC(=O)N(CCCC(=O)O)C(C)=C2C(=O)OCc2ccccc2)cc1 (stereo not given) | -11.4 | / | / | / | / | /
Cc1ccc(S(=O)(=O)Nc2ccc3c4c(cccc24)CC3)c(C)c1 | -69.8* | ? | ? | -29.2% | -21.9% | 30.8%
Cc1nn(-c2ccccc2)c(N2CCCC2)c1/C=N/NC(=O)c1cc2ccccc2cc1O | 2.0 | -29.7% | -7.0% | -15.0% | 4.6% | 39.8µM*
c1ccc2oc(C3=NNC(=NC4CC4)SC3)cc2c1 | ? | / | 1.83µM* | / | 7.3µM* | -53.7%
CC(=O)N1CCN(c2ccc(C(N)=O)cc2[N+](=O)[O-])CC1 | -32.5 | -0.3% | ? | -11.9% | 1.6%[46.1 µM] | -11.5%
Cc1ccc(C(=O)Nc2ccccc2N2CCCCC2)o1 | -61.0* | / | / | / | / | ?
O=C(Nc1nc(-c2ccc(Cl)cc2Cl)cs1)c1ccc(OCC2CCCO2)cc1 (stereo not given) | -63.3* | i | ? | 3.9% | ? | ?
Cc1c(N/N=C(\C#N)C(=O)c2ccccc2)c(=O)n(-c2ccccc2)n1C | -79.1* | 12.6µM* | 11.2µM* | -26.8% | ? | -17.4%
Cc1cccc(C)c1-n1nnnc1C(c1ccnc2ccccc12)N(CCC#N)Cc1ccccc1 (stereo not given) | ? | -4.8% | / | -2.9% | / | ?
CC1(C(=O)Nc2ccccc2)CCN1C(=O)Cc1ccc(-c2ccccc2)cc1 (stereo not given) | -74.0* | 23.0% | / | 25.3% | / | ?
CN1C(=O)Cc2cc(S(=O)(=O)N3CCN(c4ccc(Cl)cc4)CC3)ccc21 | +! | -21.3% | 20.7%[46.1 µM] | -5.1% | -8.1%[46.1 µM] | -18.1%
COc1ccc(N2C(=O)/C(=C/c3cc(C)n(-c4ccc(C)cn4)c3C)C(=O)NC2=S)c(OC)c1 | 26.9 | / | / | / | / | 31.6µM*
CS(=O)(=O)c1nc(-c2ccccc2)cc(-c2ccccc2)c1C#N | / | -6.5% | 12.6µM* | -20.7% | 14.6µM* | ?
O=C(CCCSc1ccccc1)Nc1nc(-c2ccco2)c(-c2ccco2)s1 | 25.5 | i | ? | -8.2% | ? | 0.0%
COCc1ccc(CN2CCOc3c(cc(-c4ccc(SC)cc4)cc3OC)C2)o1 | / | -7.7% | / | 1.2% | / | -3.4%
O=C(Cc1ccccc1)Nc1nc(=O)c2ccccc2s1 | -2.3 | -15.3% | 8.1% | -11.9% | -6.9% | 15.3%
C=Cc1ncc(OC)c2c1[nH]c1ccccc12 | / | ? | / | ? | / | 15.8µM*
COc1cc(C2c3c(-c4ccccc4O)n[nH]c3C(=O)N2Cc2ccco2)cc(OC)c1OC (stereo not given) | -4.2 | / | / | / | / | -12.4%
CCOC(=O)c1cc2c(=O)n3cccc(C)c3nc2n(Cc2ccco2)c1=NC(=O)c1cccnc1 | -9.5 | -15.1% | ? | -17.9% | 9.1% | 9.3%
O=C1C=C(C2OC(CO)C(O)C2O)C(=O)N1 (stereo not given) | -15.7 | -3.6% | / | 1.3% | / | 39.8µM*
O=C(Nc1ccc(S(=O)(=O)N2CCOCC2)cc1)c1cc(S(=O)(=O)N2CCOCC2)ccc1Cl | -19.3 | -0.4% | -1.3%[46.1 µM] | -15.4% | -11.5%[46.1 µM] | -27.2%
O=C(NC(=S)NCCc1ccccc1)C1CCCCC1 | 96.0 | i | ? | -8.4% | ? | 20.2%
Cn1c(SCC(=O)c2cc3ccccc3o2)nnc1-c1ccccc1 | -60.2* | -10.8% | / | -6.5% | / | 16.6%

Screens from PubChem BioAssay.
